Data published in PubChem BioAssay AID624416 (The Scripps Research Institute Molecular Screening Center, 2012).
In all, about 360,000 compounds went through this assay and about 1,500 (0.42%) were called active. No stated cut-off is given here; in the data, active means inhibition above about 8.5%; inactive means the rest. What follows is part of a selection rich in actives, with near analogues and random picks from the rest.

Each compound was assayed on HIV-1 gp120 / PG9 antibody interaction (assay: small molecules engaging PG9 antibody – biochemical, TR-FRET, primary screen (AID 624416)). Details: TR-FRET gp120-PG9 antibody binding; at 6.7 µM; hits give high values.
With `CCNc1nc2[nH]c(=O)c3c(c2s1)OC(N)=C(C#N)C3c1cccs1` (stereo not given) the inhibition was -1.83% (inactive).
For `CCN(CC)C(=O)c1ccc(NC(=O)c2cc(-n3cnnc3)ccc2Cl)cc1`, the inhibition was -0.62% (inactive).
With `CCN(CC)C(=O)c1ccc(NC(=O)c2sccc2-c2ccccc2)cc1` the inhibition was 9.48% (active).
In the case of `CC(=O)Nc1ccc(C(=O)C(Cc2ccccc2)N(C)C)cc1` (stereo not given), the inhibition is reported as -2.82% (inactive).
With `CN1CCN(Cc2ccccc2C(F)(F)F)CC1` the inhibition was 1.87% (inactive).
For `N#CC1=C(N)Oc2c(c(=O)oc3ccccc23)C1c1ccccc1OC(=O)c1cccs1` (stereo not given), the inhibition was 11% (active).
For `O=C1NC(=O)C(CCc2ccccn2)(Cc2cccc(Cl)c2Cl)C(=O)N1c1ccc(Br)cc1` (stereo not given), the inhibition was -0.96% (inactive).
`Cc1cc2ccccn2c1C(C[N+](=O)[O-])c1c(F)cccc1Cl` (stereo not given) was tested, and the inhibition was 1.04% (inactive).
`C[C@]12CCCCC1=CC(=O)C1C2CC[C@@]2(C)C1C[C@@H](F)[C@@H]2O` (stereo not given in full) was tested, and the inhibition was 0.27% (inactive).
`COc1ccc(C2C=C(C)Oc3c2c(=O)oc2ccccc32)cc1OC` (stereo not given) was tested, and the inhibition was 0.19% (inactive).
